# According to PubChem BioAssay:
# Calls of active or inactive are those of the source. Unless noted, the rule behind the calls is not given here.
# What was measured:
# [1] = system: Wnt5a (protein binding on small-molecule microarray); experiment: small molecules binding Wnt5a protein – biophysical, small-molecule microarray, 635/667 nm fluorescence, primary screen (AID 1142); details: 635 nm fluorescence, higher = more signal;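 note: fluorescence read at 667 nm with signal to noise per printed feature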
# [2] = ATP-based viability of Huh7 replicon cells – cell-based, CellTiter-Glo luminescence, basal, 48 h, cytotoxicity control for HCV replication inhibitor project, primary screen (AID 1143); details: higher = more signal, called active from +8 up or from −8 down;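 note: Huh7 hepatoma cells carrying a hepatitis C replication reporter with no stimulus; test concentration not given here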
# [3] = Pseudomonas biofilm growth suppression – PAO1 strain, BacTiter-Glo luminescence, LB-PBS, primary screen (AID 1144); details: P. aeruginosa PAO1 biofilm, 12 h, higher = more signal
# [4] = basal CRE-LacZ reporter activity in PC12 – cell-based, unstimulated, primary screen (AID 1145); details: no forskolin, luminescence, 4.5 h, higher = more signal, called active from +8 up or from −8 down
# [5] = forskolin-driven CRE-LacZ activity in PC12 – cell-based, CRE-LacZ reporter, forskolin-stimulated, primary screen (AID 1146); details: luminescence, 4.5 h, higher = more signal, called active from +8 up or from −8 down;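 note: PC12 cells with 6xCRE LacZ reporter stimulated by forskolin 10 µM; beta-galactosidase reporter signal reflecting CREB driven transcription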
# [6] = target: Streptavidin (Streptomyces avidinii) (UniProt P22629); experiment: compounds binding control protein streptavidin – biophysical, small-molecule microarray, 635/667 nm fluorescence, artefact control for SMM compound annotation, primary screen (AID 1147); details: higher = more signal;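 note: signal reflects streptavidin binding to arrayed compounds as a control protein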
# [7] = probe aInhba binding on compound microarray – biochemical, small-molecule microarray, 635/667 nm fluorescence, primary screen (AID 1148); details: higher = more signal;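 note: score merges 667nm spot fluorescence with signal-to-noise for antibody binding to printed compounds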
# [8] = target: Torsin-1A (Homo sapiens) (UniProt O14656); experiment: TOR1A wild-type binding on microarray – cell lysate, small-molecule microarray, lysate, 635/667 nm, primary screen (AID 1149); details: COS7 hTOR1A-WT lysate, 635 nm fluorescence, higher = more signal
# [9] = target: Torsin-1A (Homo sapiens) (UniProt O14656); experiment: torsin A mutant lysate binding on microarrays – cell lysate, small-molecule microarray, COS7 lysate, 635/667 nm fluorescence, primary screen (AID 1150); details: COS7 hTOR1A mutant lysate, 635 nm fluorescence, higher = more signal;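 note: score pools 667 nm emission and signal to noise measuring lysate protein binding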
# [10] = system: Sonic hedgehog protein (Shh); experiment: Sonic hedgehog microarray binding compounds – biochemical, small-molecule microarray, 635/667 nm fluorescence, primary screen (AID 1151); details: 635 nm fluorescence, higher = more signal;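 note: Shh protein binding to compounds spotted on small-molecule microarray slides; score combines spot fluorescence intensity with signal-to-noise across triplicate slides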
# [11] = optical density shifts of acrAB sulA E. coli – strain DRC41, OD650, 48 h, E. coli filamentation inducer project, primary screen (AID 1152); details: higher = more signal, called active from +8 up or from −8 down;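 note: E. coli MC1000 strain DRC41 lacking acrAB efflux pump and sulA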
# [12] = probe aLefty1 binding on compound microarray – biochemical, small-molecule microarray, 635/667 nm fluorescence, primary screen (AID 1153); details: higher = more signal;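 note: score merges spot fluorescence with signal-to-noise ratio from the scanned slide images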
# [13] = plasmodial surface anion channel blockers, osmotic lysis – cell-based, P. falciparum Indochina, OD700, 1 h, primary screen (AID 1154); details: P. falciparum Indochina infected RBC osmotic lysis, higher = more signal, called active from +8 up or from −8 down
# [14] = plasmodial surface anion channel blockers, osmotic lysis – cell-based, P. falciparum Indochina, OD700, 2 h, primary screen (AID 1155);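 note: lysis reports solute entry through the parasite surface anion channel PSAC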; details: P. falciparum Indochina infected erythrocytes, higher = more signal, called active from +8 up or from −8 down
# [15] = changes in parasitized red cell lysis, either direction – P. falciparum Indochina, OD700, 3 h, PSAC antagonist project, primary screen (AID 1156); details: P. falciparum-infected erythrocytes, osmotic lysis, higher = more signal, called active from +8 up or from −8 down
# [16] = plasmodial surface anion channel blockers, osmotic lysis – cell-based, P. falciparum Indochina, OD700, 18 h, primary screen (AID 1157); details: P. falciparum Indochina infected erythrocytes, osmotic lysis OD700, 18 h; higher = more signal, called active from +8 up or from −8 down
# [17] = S6 kinase pathway phospho-S6 level changes – cell-based, A549, cytoblot, luminescence, serum-stimulated, primary screen (AID 1158); details: 5 h, higher = more signal;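 note: serum-stimulated A549 lung adenocarcinoma cells; signal is phosphorylated S6 detected by cytoblot immunostaining with HRP secondary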
# [18] = target: NADPH oxidase 2 (Homo sapiens) (UniProt P04839); experiment: compounds shifting NOX2 Amplex Red fluorescence – cell-based, HEK293-NOX2, PMA-stimulated, NOX inhibitor project, primary screen (AID 1159); details: 45 min, higher = more signal, called active from +8 up or from −8 down; note: test concentration not given here
# [19] = target: NADPH oxidase 4 (Homo sapiens) (UniProt Q9NPH5); experiment: compounds shifting NOX4 Amplex Red fluorescence – cell-based, HEK293-NOX4, tetracycline-induced, NOX inhibitor project, primary screen (AID 1160); details: HEK293-NOX4, Amplex Red H2O2 fluorescence, 45 min; higher = more signal, called active from +8 up or from −8 down
# [20] = target: NADPH oxidase 5 (Homo sapiens) (UniProt Q96PH1); experiment: compounds shifting NOX5 Amplex Red fluorescence – cell-based, HEK293-NOX5, NOX inhibitor project, primary screen (AID 1161); details: HEK293-NOX5, ionomycin, 45 min, higher = more signal
# Chain of NADPH oxidase 5 (Homo sapiens) (Q96PH1 whole entry, looked up): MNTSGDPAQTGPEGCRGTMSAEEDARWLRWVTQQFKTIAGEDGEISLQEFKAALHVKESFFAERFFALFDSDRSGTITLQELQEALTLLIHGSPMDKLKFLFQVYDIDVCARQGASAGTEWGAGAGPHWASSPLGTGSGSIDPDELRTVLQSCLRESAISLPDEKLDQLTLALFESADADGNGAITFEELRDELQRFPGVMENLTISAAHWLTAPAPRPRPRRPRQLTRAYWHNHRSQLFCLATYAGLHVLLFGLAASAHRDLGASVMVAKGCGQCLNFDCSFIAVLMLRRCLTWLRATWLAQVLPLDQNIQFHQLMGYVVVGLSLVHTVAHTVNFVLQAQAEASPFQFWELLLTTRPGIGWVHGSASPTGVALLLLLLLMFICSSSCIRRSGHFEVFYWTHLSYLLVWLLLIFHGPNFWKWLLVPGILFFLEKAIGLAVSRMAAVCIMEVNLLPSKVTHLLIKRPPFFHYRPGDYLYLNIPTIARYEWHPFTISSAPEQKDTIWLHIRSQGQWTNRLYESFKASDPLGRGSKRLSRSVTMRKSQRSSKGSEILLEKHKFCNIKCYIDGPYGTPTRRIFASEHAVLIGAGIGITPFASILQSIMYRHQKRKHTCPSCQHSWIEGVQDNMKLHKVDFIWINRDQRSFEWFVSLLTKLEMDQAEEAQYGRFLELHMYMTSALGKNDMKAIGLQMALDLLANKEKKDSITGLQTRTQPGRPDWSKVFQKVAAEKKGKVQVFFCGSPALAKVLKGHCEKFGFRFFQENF
# Chain of NADPH oxidase 4 (Homo sapiens) (Q9NPH5 whole entry, looked up): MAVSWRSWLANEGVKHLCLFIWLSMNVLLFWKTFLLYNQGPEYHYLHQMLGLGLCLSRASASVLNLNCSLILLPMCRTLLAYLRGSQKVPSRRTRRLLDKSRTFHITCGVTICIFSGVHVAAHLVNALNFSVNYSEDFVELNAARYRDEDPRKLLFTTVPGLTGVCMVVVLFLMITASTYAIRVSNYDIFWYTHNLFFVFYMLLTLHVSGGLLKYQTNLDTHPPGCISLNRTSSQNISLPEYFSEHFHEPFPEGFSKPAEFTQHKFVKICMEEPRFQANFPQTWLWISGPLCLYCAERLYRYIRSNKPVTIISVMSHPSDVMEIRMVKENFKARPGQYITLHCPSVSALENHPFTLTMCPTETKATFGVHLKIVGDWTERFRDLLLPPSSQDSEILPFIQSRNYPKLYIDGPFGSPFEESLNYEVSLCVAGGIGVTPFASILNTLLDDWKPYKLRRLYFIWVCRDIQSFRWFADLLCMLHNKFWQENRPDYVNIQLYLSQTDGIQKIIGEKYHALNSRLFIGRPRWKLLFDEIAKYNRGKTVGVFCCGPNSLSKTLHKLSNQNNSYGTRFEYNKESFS
# Chain of Torsin-1A (Homo sapiens) (O14656 whole entry, looked up): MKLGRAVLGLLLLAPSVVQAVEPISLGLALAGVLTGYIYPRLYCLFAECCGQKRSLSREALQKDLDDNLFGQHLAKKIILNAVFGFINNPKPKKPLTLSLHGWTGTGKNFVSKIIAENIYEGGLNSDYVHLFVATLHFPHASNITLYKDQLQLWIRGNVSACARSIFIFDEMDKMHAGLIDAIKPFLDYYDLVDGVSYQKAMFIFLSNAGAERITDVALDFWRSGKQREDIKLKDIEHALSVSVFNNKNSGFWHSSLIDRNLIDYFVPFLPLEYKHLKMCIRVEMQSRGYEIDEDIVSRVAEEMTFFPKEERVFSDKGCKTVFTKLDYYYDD
# Chain of Streptavidin (Streptomyces avidinii) (P22629 whole entry, looked up): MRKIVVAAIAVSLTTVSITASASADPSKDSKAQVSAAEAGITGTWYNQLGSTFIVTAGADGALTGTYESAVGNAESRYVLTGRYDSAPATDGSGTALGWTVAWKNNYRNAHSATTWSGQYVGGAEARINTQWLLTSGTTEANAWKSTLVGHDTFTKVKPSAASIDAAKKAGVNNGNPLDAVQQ
# Chain of NADPH oxidase 2 (Homo sapiens) (P04839 whole entry, looked up): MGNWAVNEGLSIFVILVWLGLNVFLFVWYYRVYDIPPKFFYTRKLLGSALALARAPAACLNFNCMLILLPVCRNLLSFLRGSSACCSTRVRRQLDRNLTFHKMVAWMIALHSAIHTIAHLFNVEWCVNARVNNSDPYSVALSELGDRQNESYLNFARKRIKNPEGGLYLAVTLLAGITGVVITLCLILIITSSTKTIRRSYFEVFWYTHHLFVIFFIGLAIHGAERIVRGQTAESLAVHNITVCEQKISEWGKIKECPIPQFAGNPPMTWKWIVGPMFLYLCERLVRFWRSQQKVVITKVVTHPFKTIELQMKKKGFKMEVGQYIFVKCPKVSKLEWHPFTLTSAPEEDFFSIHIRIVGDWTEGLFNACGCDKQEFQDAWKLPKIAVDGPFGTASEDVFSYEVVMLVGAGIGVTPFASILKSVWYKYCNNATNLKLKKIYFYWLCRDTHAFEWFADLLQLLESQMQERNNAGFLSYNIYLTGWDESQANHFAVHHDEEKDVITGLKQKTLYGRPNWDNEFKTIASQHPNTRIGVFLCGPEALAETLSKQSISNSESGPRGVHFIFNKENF
Structure (SMILES),composite z-score [1],z-score [2],z-score [3],z-score [4],z-score [5],composite z-score [6],composite z-score [7],composite z-score [8],composite z-score [9],composite z-score [10],z-score [11],composite z-score [12],z-score [13],z-score [14],z-score [15],z-score [16],z-score [17],z-score [18],z-score [19],z-score [20]
CO[C@H]1COC(=O)CC=C[C@H](C)COC(=O)[C@@H](C)NC(=O)CC=C[C@@H]1C,0.042,-2.06 (inactive),-1.59 (inactive),-0.31 (inactive),-0.0543 (inactive),0.0677,-0.25,2.78,2.8,2.08,-0.447 (inactive),0.0669,-0.499 (inactive),-1.13 (inactive),0.475 (inactive),-2.08 (inactive),1.27,0.157 (inactive),0.148 (inactive),-0.0359
CON=C[C@@H](C)[C@H](OCc1ccccc1)C(C)C,0.103,-1.83 (inactive),-1.54 (inactive),0.987 (inactive),-0.278 (inactive),-0.0087,-0.0963,0.537,-0.253,0.224,-2.85 (inactive),-0.378,0.0221 (inactive),0.234 (inactive),0.718 (inactive),-1.37 (inactive),0.564,-0.307 (inactive),-1.21 (inactive),-0.786
C[C@@H](c1ccccc1)N1C(=O)[C@H]2[C@H]3[C@H](O)[C@H](O)CC(=NO[C@@H]4O[C@H](CO)[C@@H](O)[C@H](O)[C@H]4O)[C@@H]3CC[C@H]2C1=O,0.0794,0.401 (inactive),-0.783 (inactive),-0.566 (inactive),0.331 (inactive),0.238,-0.0626,1.1,0.907,0.116,0.387 (inactive),-0.0272,-0.091 (inactive),-0.076 (inactive),-0.698 (inactive),-0.137 (inactive),-0.689,-0.119 (inactive),0.552 (inactive),0.0309
CC(CCN1CCCCc2nc(C)c(C)cc21)=NO[C@@H](C)c1cn([C@H](CO)Cc2ccccc2)nn1,-0.0648,-0.831 (inactive),0.48 (inactive),1.62 (inactive),-0.0513 (inactive),0.336,-0.016,0.803,0.728,1.02,0.72 (inactive),0.0618,2.04 (inactive),0.32 (inactive),0.729 (inactive),0.367 (inactive),-0.11,-2.09 (inactive),-0.106 (inactive),-0.199
CCOC(=O)[C@H](Cc1ccccc1)NC(=O)CCC1CC(OC(=O)NCCc2ccc(F)cc2)CC2(CCCC(COC(=O)NCCCN3CCCC3=O)O2)O1 (stereo not given in full),0.126,-1.04 (inactive),-1.68 (inactive),-0.165 (inactive),0.0137 (inactive),0.625,-0.206,0.144,0.321,0.733,0.141 (inactive),-0.105,-1.36 (inactive),-0.861 (inactive),-0.0494 (inactive),-0.445 (inactive),0.94,-0.232 (inactive),0.192 (inactive),-1.09
C=CC[C@@H]1C=C[C@H](ON=C2[C@H]3CCn4c(=O)n(-c5ccccc5)c(=O)n4[C@H]3[C@H](O)[C@@H]3O[C@H]23)[C@@H](CO)O1,0.132,1.17 (inactive),-0.0199 (inactive),0.164 (inactive),0.312 (inactive),0.43,-0.0736,-0.207,0.369,0.23,-0.263 (inactive),-0.28,1.56 (inactive),1.07 (inactive),0.204 (inactive),0.588 (inactive),-1.02,-0.276 (inactive),0.964 (inactive),0.394
CO[C@H]1COC(=O)CCC[C@@H](C)[C@H](OC)COC(=O)[C@@H](C)NC(=O)CC=C[C@@H]1C,-0.183,-2.74 (inactive),-0.231 (inactive),-0.58 (inactive),-0.041 (inactive),-0.429,-0.152,2.63,1.5,2.1,0.312 (inactive),-0.0969,-0.806 (inactive),-0.912 (inactive),0.565 (inactive),-1.59 (inactive),1.05,-1.18 (inactive),-2.55 (inactive),-1.3
O=C1[C@H]2[C@H]3[C@H](O)[C@H](O)CC(=NOCc4ccccc4)[C@@H]3CC[C@H]2C(=O)N1c1ccc(F)cc1F,-0.0167,-1.69 (inactive),-1 (inactive),-0.469 (inactive),-0.445 (inactive),0.0494,-0.104,-0.111,-0.153,0.068,-0.246 (inactive),-0.391,1.17 (inactive),-0.56 (inactive),0.512 (inactive),-1.36 (inactive),2.35,-0.409 (inactive),0.18 (inactive),0.343
CC(=O)OC[C@H]1O[C@H](CC=NO[C@H](C)c2cn([C@H](CO)Cc3ccccc3)nn2)C=C[C@@H]1OC(C)=O,0.315,0.089 (inactive),-0.738 (inactive),0.839 (inactive),0.731 (inactive),1.35,-0.218,0.56,0.579,0.805,-0.176 (inactive),-0.007,0.639 (inactive),0.103 (inactive),0.238 (inactive),0.391 (inactive),-0.871,-0.0815 (inactive),0.835 (inactive),-1.3
